# Keap1 Nrf2 FP: Keap1-Nrf2 (human) interaction inhibition. Q14145. Keap1 Kelch-Nrf2 peptide fluorescence polarization, 1536-well. inhibition, % at 9.4 µM. 340,000 tested, 0.15% active; in the data active = inhibition above about 12%;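 note: human Keap1 Kelch domain with fluorescein labeled Nrf2 9mer peptide probe; 0% = neutral control wells and 100% = peptide positive control; higher means more block of Keap1 binding to Nrf2 peptide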
# RTF Ca sens act: cardiac RTF calcium sensitization | P19429+P45379 | IANBD-labeled TnC RTF fluorescence at EC20 calcium; 0% EC20 calcium, 100% full calcium | activation, % at 7.2 µM | 340,000 tested, 0.24% active;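 active = activation above the mean over all tested compounds plus 3 SD, cut at about 30% in these data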;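 note: rise in fluorescence read as greater calcium sensitivity of cardiac thin filaments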
# RTF Ca sens inh: cardiac RTF calcium desensitization. inhibition, % at 7.15 µM. 340,000 tested, 0.12% active. IANBD-labeled cardiac RTF, Ca2+ fluorescence. P19429+P45379;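 active = inhibition above the mean inhibition of all tested compounds plus 3 SD, cut at about 17% in these data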;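 note: assay run at fixed EC70 calcium of 1.6 mM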
# C-LANA FP: inhibitors of KSHV LANA C-terminal domain DNA binding; 340,000 tested, 0.078% active; inhibition, % at 9 µM; MBP-C-LANA/FAM-LBS DNA binding, fluorescence polarization;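 active = highest replicate inhibition at or above 60% at 9 µM, even if other replicates fall short; inactive = all replicates below 60% inhibition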;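 note: 0% = neutral control wells and 100% = 4 µM acridine orange control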
# LANA-H2A inh: blocks KSHV LANA binding to histone H2A/H2B; 320,000 tested, 0.6% active; cell-free LANA-H2A/H2B peptide, fluorescence polarization; inhibition, % (no concentration beside the values); Q9QR71; in the data active = inhibition mostly above about 10%, no sharp cut-off; inactive = mostly below about 6.7%
# Target sequence (Q9QR71 whole entry, looked up): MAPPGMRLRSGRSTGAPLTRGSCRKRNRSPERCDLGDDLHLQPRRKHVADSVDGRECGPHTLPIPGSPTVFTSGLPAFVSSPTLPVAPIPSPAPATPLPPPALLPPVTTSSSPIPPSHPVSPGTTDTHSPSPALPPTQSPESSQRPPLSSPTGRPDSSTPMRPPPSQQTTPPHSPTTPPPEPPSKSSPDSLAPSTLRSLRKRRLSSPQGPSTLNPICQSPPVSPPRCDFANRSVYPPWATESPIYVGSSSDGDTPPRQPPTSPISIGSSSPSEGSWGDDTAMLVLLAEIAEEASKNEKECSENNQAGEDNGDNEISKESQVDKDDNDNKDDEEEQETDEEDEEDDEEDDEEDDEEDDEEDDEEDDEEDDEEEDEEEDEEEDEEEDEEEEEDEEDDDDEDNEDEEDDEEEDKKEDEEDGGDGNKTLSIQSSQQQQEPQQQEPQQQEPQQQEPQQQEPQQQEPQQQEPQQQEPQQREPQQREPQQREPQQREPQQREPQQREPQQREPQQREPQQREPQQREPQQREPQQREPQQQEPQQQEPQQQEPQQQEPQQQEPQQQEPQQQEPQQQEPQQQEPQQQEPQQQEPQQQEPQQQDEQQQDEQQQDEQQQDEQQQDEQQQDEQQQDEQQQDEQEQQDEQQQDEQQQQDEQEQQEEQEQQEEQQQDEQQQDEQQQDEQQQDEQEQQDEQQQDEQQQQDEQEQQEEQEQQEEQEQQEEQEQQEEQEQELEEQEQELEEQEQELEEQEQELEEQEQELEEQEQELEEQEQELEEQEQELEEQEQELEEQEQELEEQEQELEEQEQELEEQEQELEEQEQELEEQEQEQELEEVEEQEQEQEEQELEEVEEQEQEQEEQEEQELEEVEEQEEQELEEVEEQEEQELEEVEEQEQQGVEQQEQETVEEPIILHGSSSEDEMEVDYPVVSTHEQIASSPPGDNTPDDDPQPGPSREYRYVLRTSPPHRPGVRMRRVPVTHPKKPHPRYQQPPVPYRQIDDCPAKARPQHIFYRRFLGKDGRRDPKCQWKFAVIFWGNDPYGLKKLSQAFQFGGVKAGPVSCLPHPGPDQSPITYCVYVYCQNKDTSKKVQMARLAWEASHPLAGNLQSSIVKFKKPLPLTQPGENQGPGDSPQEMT
# * marks the source's active call; other numbers are inactive results; i = inactive; . = no result given; + = active, no number; ! = not active in a repeat. Compounds with a hit are over-represented: about 0.99% of the library has one in this group of screens.
SMILES,Keap1 Nrf2 FP,RTF Ca sens act,RTF Ca sens inh,C-LANA FP,LANA-H2A inh
O=S(=O)(N/N=C1\CCCc2ccccc21)c1ccccc1,-4.7,0.2,-3.4,-0.8,13.9*
CCN(CC)C(=O)c1ccc(S(=O)(=O)c2ccccc2)cc1,-4.2,-0.2,-5.7,-4.7,+
Cc1c(NC(=O)c2cc(-c3cccs3)on2)c(=O)n(-c2ccccc2)n1C,-2.2,-2.0,-6.2,-1.1,174.6*
CC[C@@H]1C/C=C\Cc2ccccc2[C@@H](C(=O)C[C@H](O)CC(C)=O)OC1=O,-2.1,-3.3,-0.8,-2.0,+
Cc1ccccc1NS(=O)(=O)c1ccc(C(=O)NCC(C)(C)N2CCOCC2)cc1,-3.0,-0.8,-14.9,-0.5,-0.9
CCc1ccc2c(COC(=O)CNS(=O)(=O)c3ccc(NC(C)=O)cc3)cc(=O)oc2c1,-3.9,16.7,0.2,1.2,-2.3
CCc1ccc(CN(C)C(=O)c2cc(COc3cccc4cnccc34)on2)cc1,-0.8,-0.3,-7.8,0.6,-2.3
CCN(C[C@H]1N[C@@](C)(C(=O)OC)[C@H]2C(=O)N(C)C(=O)[C@@H]12)C(=O)c1ccc(F)cc1,-1.8,4.3,-3.0,-1.2,.
CCN(CC)CCCN(C(=O)c1cccc(C)c1)c1nc(-c2ccc(OC)cc2)cs1,-3.6,1.5,-21.0,4.8,3.6
Cc1cc(C)nc(Nc2n[nH]c(-c3ccccc3Br)n2)n1,-3.0,1.6,1.5,-0.8,17.7*
O=C(NCC1(N2CCCCC2)CCCCC1)c1cccc(S(=O)(=O)Nc2ccc(F)cc2)c1,-5.8,-7.0,-0.5,-0.5,23.2*
Cc1ccc(S(=O)(=O)N2CCN(C(=O)COC(=O)CSc3ccc(C)c(C)c3)CC2)c(C)c1,-0.9,-8.2,-2.1,-1.5,.
COc1cc(-c2cc(C(=O)Nc3c(Cl)cc(Cl)cc3Cl)c3ccccc3n2)cc(OC)c1OC,2.2,-1.7,9.3,0.0,-1.0
CSCCCN1CCCC(CO)(Cc2ccccc2F)C1 (stereo unspecified),-1.9,0.6,-2.9,-1.8,-3.7
CCCCN1C(=O)C(=O)c2cc(Cl)ccc21,2.5,2.1,-5.8,1.3,+
CC(C)(C)c1ccc(C(=O)Nn2cnnc2)cc1,-7.4,-2.6,4.6,-1.0,-25.5
S=c1[nH]nc(-c2ccc(Cl)cc2Cl)n1-c1ccc(Cl)cc1,-2.2,1.6,-13.0,-3.0,45.4*
COC(=O)[C@]1(C)N[C@H](CN(C)C(=O)Nc2ccc(C)cc2)[C@@H]2C(=O)N(C)C(=O)[C@@H]21,-4.4,-3.6,0.8,2.0,159.9*
COc1ccc2nc3ccccc3nc2c1NC(=O)c1ccc(Cl)cc1Cl,-15.2,360.7*,-35.2,1.1,8.3
CCN(C[C@H]1N[C@@](C)(C(=O)OC)[C@H]2C(=O)N(C)C(=O)[C@@H]12)C(=O)c1ccc(C)cc1,-5.6,-1.1,-3.4,-2.6,67.1*
O=C(C[C@H]1C/C=C/CC[C@@H](Cc2ccc(F)cc2)C(=O)O[C@@H](c2ccccc2)CNC1=O)NCCO,-1.9,-6.5,-2.4,0.9,1.8
Cc1cc(C)nc(NC(=O)COc2cc(Cl)cc(Cl)c2)n1,4.5,-4.5,3.6,2.6,14.2
COc1cccc(NC(=O)CN(C)C(=O)c2cc(-c3ccc(C)o3)nc3ccccc23)c1,-7.7,2.9,0.8,0.0,60.3*
CC1CCCN(C(=O)COC(=O)CSc2ccc(C(N)=O)cc2[N+](=O)[O-])C1 (stereo unspecified),1.2,-6.2,-9.8,-0.7,-5.0
COc1ccc(OC)c2c1C(=O)c1ccccc1C2=O,.,.,.,.,14.7
SMILES,Keap1 Nrf2 FP,RTF Ca sens act,RTF Ca sens inh,C-LANA FP,LANA-H2A inh
CCc1cc(=O)oc2cc(OCC(=O)NCCCN3CCCC3=O)c(Cl)cc12,0.9,-1.6,-6.2,-1.0,2.6
NC(=O)c1nn(CC(=O)Nc2cccc(S(=O)(=O)N3CCCCCC3)c2)c(=O)c2ccccc12,-3.1,-3.8,-4.3,0.9,+
Cc1cccc(NC(=O)CCN2CC(C)OC(C)C2)c1 (stereo unspecified),-6.1,5.6,-3.7,0.4,4.3
CC(C)(C)OC(=O)N(CCc1ccccc1)Cc1cccc(OCc2cccc(NC(=O)/C=C/c3ccccc3)c2)c1,4.0,0.0,-1.9,-2.0,.
Cc1cc(C)cc(NC(=O)Nc2ccccc2N2CCCCC2)c1,-8.6,12.6,-2.7,-1.2,11.8*
CCC(C)NC(=O)c1c(C)cc(=O)oc1C (stereo unspecified),0.1,-1.8,-6.9,-0.7,8.9
O=C(NCC1CCCO1)c1cccc(S(=O)(=O)Nc2ccc(F)cc2)c1 (stereo unspecified),-4.2,-0.6,2.9,-2.5,63.0*
CCOc1ccc(C(=O)NC(=S)Nc2cc(C)ccn2)cc1[N+](=O)[O-],-1.2,-3.6,3.2,-1.4,98.3*
C=CCNC(=O)c1sc(=S)n(-c2ccc(C(=O)OCC)cc2)c1N,0.3,10.9,-0.5,-0.7,39.5*

# Screens as filed in PubChem.
